In PubChem BioAssay AID2216 (Broad Institute, 2009):
Among all 300,000 compounds or so, about 3,300 (1.1%) were called active. Another 6% or so got no clear call; they are omitted.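 How the source made its calls: active means more than half of the replicate wells show a fall in the fluorescence ratio signal beyond about 16% (limit read from the data, passing the limit was not always enough); inconclusive means exactly half of the replicate wells pass the set limit; inactive means fewer than half of replicates pass the limit.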 What follows is part of a selection rich in actives, with near analogues and random picks from the rest.

Test system: Ran GTPase (GTP-bound) - importin-beta complex
Experiment: inhibitors of RanGTP-importin-beta interaction, primary screen, biochemical, FRET, CFP-Ran, YFP-importin-beta, homogeneous (AID 2216);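 further: 0% = DMSO wells and 100% = Ran loaded with GDP instead of GTP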
Details: cell-free CFP-Ran/YFP-importin-beta FRET ratio; stronger effect = higher value; concentration not given here

inhibition, inactive:
CCOC(=O)c1ccc2c(c1)nc(C)n2CC -1.9%
CN(CC(=O)NCc1cccnc1)S(=O)(=O)c1cc(Cl)ccc1Cl 4.66%
CC(=O)c1c(C)[nH]c(C(=O)COC(=O)CCOc2ccc(C)cc2)c1C 6.12%
CCOc1ccc(S(=O)(=O)NCCSc2ccccc2)cc1 -0.375%
CCOc1ccc(NC(=O)COc2ccc(C(=O)N3CCC(C(N)=O)CC3)cc2OC)cc1 1.65%
Cn1nccc1CNC(=O)c1ccnn1C -4.46%
COC(=O)Cc1[nH]n(-c2nc3ccccc3s2)c(=O)c1C(C)=Nc1ccc(OC)cc1 -3.75%
Cc1cc(C)c(C)c(S(=O)(=O)N2CCN(C(=O)c3ccc4c(=O)n5c(nc4c3)CCC5)CC2)c1C 0.31%
CCc1ccc(NC(=O)N2CCc3ccccc3C2)cc1 -4.66%
COC(=O)c1ccc(C(=O)Nc2cc(Cl)ccc2Cl)cc1NC(=O)c1ccccc1C 2.78%
COC(C/C=C/C(=O)[C@@H](C)OCc1ccccc1)OC -3.23%
O=C(c1cn2ccccc2n1)N1CCc2c([nH]c3ccccc23)C1c1ccccn1 (stereo unspecified) 3.68%
O=C(N/N=C/c1cccnc1)c1cc2ccccc2cc1O -5.78%
CN(C(=O)c1cc2c(=O)n3ccccc3nc2s1)C1CCCCC1 2.4%
COc1ccc2[nH]cc(/C=C(/C#N)S(=O)(=O)c3ccccc3)c2c1 -20.9%
Fc1ccc(NC(=S)N2CCc3[nH]c4ccccc4c3C2)cc1 9.84%
COCc1cc(=O)n2[nH]c(C)c(-c3ccccc3)c2n1 1.2%
COc1ccc2c(c1)CCc1cn3ncc(C#N)c3nc1-2 10.6%
O=C(Cc1ccc(Br)cc1)NCCc1ccccc1 5.4%
CC(=O)c1c(-c2ccccc2)c2ccccc2[nH]c1=O -2.98%
COc1ccc2oc(C(=O)N(CC(C)C)C3CCS(=O)(=O)C3)c(C)c2c1 (stereo unspecified) -2.12%
CCOC(=O)c1cc2cc3ccccc3cc2oc1=O 3.3%
CCC(=O)OCCNc1nc(-c2ccccc2)nc2ccccc12 -0.305%
Cc1ccc(C(=O)CN2C(=O)NC3(CCc4ccccc43)C2=O)c(C)c1 (stereo unspecified) -0.128%
O=C1CCc2cc(S(=O)(=O)Nc3ccc(C(F)(F)F)cc3)cc3c2N1CC3 -3.26%
CCN(CC)CCN1C(=O)C(=O)/C(=C(/O)c2ccccc2)C1c1ccccc1F (stereo unspecified) -0.379%
O=C(NCCC1CCCCN1S(=O)(=O)c1ccccc1)C(=O)NCC1CCCO1 (stereo unspecified) 1.16%
COc1ccc2cc(C(=O)C3CCCN(C(=O)c4sc(C)nc4C)C3)ccc2c1 (stereo unspecified) 0.445%
COc1ccc(C2CC(c3cccs3)=NN2C(=O)CSc2nncs2)cc1OC (stereo unspecified) -2.68%
COc1ccc(C(CNC(=O)c2ccc(S(=O)(=O)Nc3ccccc3C)cc2)N2CCOCC2)cc1 (stereo unspecified) 0.862%
CCOc1ccc(N2CC(C(=O)NCc3ccccn3)CC2=O)cc1 (stereo unspecified) -1.93%
OCCNCCOc1ccc(Cl)c(Cl)c1 -2.77%
CCN1CCN(c2ccc(S(=O)(=O)N3CCCCC3)cc2NC(=O)Cc2c(Cl)cccc2Cl)CC1 1.25%
COc1ccc(Nc2nc(NCc3ccco3)nc(N/N=C/c3ccccc3Cl)n2)cc1 -0.0694%
Cc1ccnc(NC(=O)c2ccco2)n1 -1.58%
CN(C)CCCNC(=O)c1ccc2[nH]c3ccccc3c2c1 -2.02%
O=C(CCCN=C1NS(=O)(=O)c2ccccc21)OCC(=O)c1ccc(F)c(F)c1 3.32%
CCn1c2ccccc2c2cc(NC(=O)C/C(C)=N/NC(=O)c3ccccc3N)ccc21 -6.36%
COc1ccc(C2=NN(C(=O)CSc3nc(=O)n4ccc(C)cc4n3)C(c3ccc(C)cc3)C2)cc1 (stereo unspecified) 3.51%
[O-][n+]1ccc(OCc2ccccc2)cc1 -2.54%
COc1cc(/C=N/O)ccc1OCc1ccc([N+](=O)[O-])cc1 -0.23%
CC1=C(C(=O)Nc2ccccc2)C(c2ccco2)C(C#N)=C(SCC(N)=O)N1 (stereo unspecified) -0.887%
CCCN(CCC)CCNC(=O)c1cc2c(C)nc3ccccc3c2o1 0.401%
COc1ccc(CCNC(=O)c2ccccc2OCc2ccccc2)cc1 2.59%
CCc1noc(C)c1C(=O)N1CCCC(N2CCN(c3ccc(F)cc3)CC2)C1 (stereo unspecified) 3.28%
CCCNC(=O)c1onc(CSc2ccc(F)cc2)c1C(=O)NC(C)C -1.02%
CCCCn1c(N)c(N(CC(C)C)C(=O)c2ccc(-n3c(C)ccc3C)cc2)c(=O)[nH]c1=O 2.98%
COc1ccc(/C(O)=C2/C(=O)C(=O)N(CCCN(C)C)C2c2ccccc2)cc1OC (stereo unspecified) 3.13%

inhibition, active:
CCCCCCc1cc2cc(-c3nnc(-c4ccccc4)o3)c(=O)oc2cc1O 161%
COc1cc2c(cc1OC)CN(CC(=O)Nc1ccc(F)cc1)CC2 16.9%
O=C(Cc1nc2ccccc2[nH]c1=O)c1ccc(Cl)cc1 39%
Cc1cc(O)ccc1NC1=CC(=O)CC(C)(C)C1 18.8%
CNC(C)C#Cc1ccc2sc3cc(OC)c(OC)cc3c(=O)c2c1 (stereo unspecified) 38.7%
COc1cc(/C=N\Nc2ccc([N+](=O)[O-])cn2)ccc1OCC(=O)O 69.7%
COC(=O)Cc1cc(=O)n(-c2nc3ccccc3s2)[nH]1 18.9%
COCCN1C2=C(COC(C)(C)C2)C(=S)NC1c1ccccc1 (stereo unspecified) 18.1%
Cc1cccn2c(=O)c3cc(C#N)c(=NC(=O)c4cccnc4)n(CC4CCCO4)c3nc12 (stereo unspecified) 154%
COC(=O)COc1ccc2c(c1C)O/C(=C\c1ccco1)C2=O 47.4%
COC(=O)c1cc2c(ccn2C)n1C 21.8%
CCN(CCO)C(=S)Nc1cc(C(=O)OC)ccc1C(=O)OC 16.3%
CC(C)N1CCc2c(sc(NC(=O)Cc3ccccc3)c2C#N)C1 156%
